Screening results from PubChem.
An excerpt weighted towards active compounds, which were near 0.87% of everything screened.
RECQ1 inh-1 – qHTS Assay for Inhibitors of RecQ-Like Dna Helicase 1 (RECQ1); RECQ1 DNA unwinding, red fluorescence kinetic read; Potency, µM (highest dose often 57.3 µM), inactives show top-dose activity, negative = inhibition, hits mostly inhibitors; 240,000 tested, 0.54% active; AID 2549, 2010;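 further: plate controls were vehicle for no effect and no enzyme for full effect; nearly all actives have a fitted effect of over 30% in size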
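RECQ1T1 50 nM; forked duplex (20 bp + 30-nt ss tails) 200 nM, ATP 2 mM final; pH 8.0, 2 mM MgCl2, 2.5 ug/ml poly(dI-dC); 15 min compound preincubation; discontinuous kinetic read over 2 h at RT.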
BLM inh-1 – qHTS Assay for Inhibitors of Bloom's syndrome helicase (BLM); Potency, µM (doses to about 56.1 µM), without a hit: at the highest dose activity change, negative = inhibition, most hits filed as inhibitors; recombinant BLM DNA unwinding, fluorescence dequenching; 350,000 tested, 0.2% active; AID 2528, 2010; RecQ-like DNA helicase BLM (Homo sapiens), P54132;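 further: plate controls were vehicle for no effect and no enzyme for full effect; nearly all actives have a fitted effect of over 35% in size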
GCN5L2 inh – qHTS Assay for Inhibitors of GCN5L2; Histone acetyltransferase KAT2A (Homo sapiens), Q92830; GCN5L2 HAT assay, ThioGlo1 CoA-SH fluorescence; Potency, µM (titrated, usually from 58.9 µM), for the others: top-dose activity change, negative = inhibition, actives largely listed as inhibitors; 390,000 tested, 0.21% active; AID 504327, 2011
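GCN5L2 (20 nM) in 50mM HEPES pH 7.5, 0.1mM EDTA, 0.01% Tween-20 preincubated 15 min with compounds at room temperature. Reaction started with H3(1-25) 75uM, acetyl-CoA 70uM, ThioGlo1 50uM; CoA-thiol fluorescence (Ex340/Em540) read at 0 and 20 min.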
TDP1 inh – qHTS Assay for Inhibitors of Tyrosyl-DNA Phosphodiesterase (TDP1) | Potency, µM (titrated, usually from 130 µM), for the others: at the top dose activity change, negative = inhibition, usual class: inhibitors | recombinant TDP1, AlphaScreen DNA substrate cleavage | 350,000 tested, 0.28% active | Tyrosyl-DNA phosphodiesterase 1 (Homo sapiens), Q9NUW8; further: nearly all actives have a fitted effect of over 40% in size
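Signal: AlphaScreen proximity between streptavidin donor and anti-FITC acceptor beads on intact substrate. Reaction: Tdp1 1 nM, substrate 15 nM final, 5 min RT after 15 min compound preincubation.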
APE1 inh-1 – qHTS Assay for Inhibitors of the Human Apurinic/apyrimidinic Endonuclease 1 (APE1); AID 2517, 2012; recombinant APE1, TAMRA/BHQ-2 abasic DNA cleavage fluorescence; Potency, µM (highest dose often 65.8 µM), inactives show at the top dose activity change, negative = inhibition, usual class: inhibitors; 350,000 tested, 0.35% active;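 further: plate controls were vehicle for no effect and reference inhibitor for full effect; nearly all actives have a fitted effect of over 55% in size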
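Substrate: short duplex with […] THF abasic site, 5'-TAMRA and 3'-BHQ-2, 50 nM final. APE1 at 0.75 nM, preincubated 15 min RT with compound. Fluorescence increase from first to third read measured activity.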
RGS4 inhibitor – Inhibitors of Regulator of G Protein Signaling (RGS) 4: qHTS. Potency, µM (doses to about 114 µM), for inactives: top-dose activity change, negative = inhibition, hits mostly inhibitors. AID 504845, 2011. Transcreener GDP fluorescence polarization, RGS4-accelerated GTP hydrolysis. 390,000 tested, 0.039% active; further: nearly all actives have a fitted effect of over 75% in size
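MLSMR compounds (23 nl, pin-transferred) preincubated 10 min at room temperature with a 500nM (2x) first reagent, then RGS4 at 900nM (2x) plus Transcreener GDP mix added; fluorescence polarization (620/688 nm) read before and after 90 min at 30 °C.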
APE1 dye cs – Counterscreen for APE1 Inhibitors: Fluorescent Dye Displacement Assay | DNA fluorescent dye displacement counterscreen, fluorescence | AID 2564, 2010 | Potency, µM (titrated, usually from 28.5 µM), inactives show top-dose activity change, negative = inhibition, usual class: inhibitors | 480 tested, 7% active | shares compounds with APE1 inh-1;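 further: loss of thiazole orange fluorescence as the dye is displaced from duplex DNA; 0% = ThO with dsDNA and no compound and -100% = ThO without dsDNA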
Endo IV inh – Counterscreen for APE1 Inhibitors: qHTS Assay for Inhibitors of Endonuclease IV; shares compounds with APE1 inh-1; E. coli Endo IV, fluorogenic AP-site DNA cleavage; Potency, µM (doses to about 27.1 µM), for the others: top-dose activity change, negative = inhibition, hits mostly inhibitors; 560 tested, 4% active; AID 2565, 2010;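 further: plate controls were uninhibited enzyme wells for no effect and no enzyme buffer wells for full effect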
APE1 inh-2 – Confirmation qHTS Assay for Inhibitors of the Human Apurinic/apyrimidinic Endonuclease 1 (APE1); 750 tested, 44% active; AID 2572, 2010; Potency, µM (top dose mostly 57.1 µM), for the others: top-dose activity change, negative = inhibition, usual class: inhibitors; purified APE1, fluorogenic abasic-site DNA cleavage; shares compounds with APE1 inh-1; further: nearly all actives have a fitted effect of over 30% in size
APE1 FP – qHTS FP-Based Assay for Inhibitors of the Human Apurinic/apyrimidinic Endonuclease 1 (APE1); 480 tested, 7% active; APE1 binding to TAMRA-labelled double-stranded DNA, fluorescence polarization displacement; shares compounds with APE1 inh-1; Potency, µM (titrated, usually from 28.5 µM), inactives show top-dose activity, negative = inhibition, actives largely listed as inhibitors
BLM inh-2 – qHTS Confirmation Assay for Inhibitors of Bloom's syndrome helicase (BLM) | shares compounds with BLM inh-1 | BLM DNA unwinding, fluorescence quenching, biochemical | Potency, µM, for the others: max response, negative = inhibition, actives largely listed as inhibitors | 220 tested, 40% active;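 further: strand separation dequenches TAMRA so unwinding raises red fluorescence; series mostly up to about 69 µM; nearly all actives have a fitted effect of over 45% in size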
RECQ1 conf – Confirmation qHTS Assay for Inhibitors of RecQ-Like Dna Helicase 1 (RECQ1); shares compounds with RECQ1 inh-1; RECQ1 helicase DNA unwinding, fluorescence; Potency, µM (doses to about 229 µM), for inactives: at the highest dose activity change, negative = inhibition, hits mostly inhibitors; 610 tested, 28% active; AID 2708, 2010; further: nearly all actives have a fitted effect of over 45% in size
ADP FP counter – Counterscreen for RECQ1 Inhibitors: ADP Fluorescence Polarization Displacement Assay; shares compounds with RECQ1 inh-1; ADP fluorescence polarization displacement counterscreen; Potency, µM (titrated, usually from 228 µM), for inactives: top-dose activity change, negative = inhibition, hits mostly inhibitors; 530 tested, 27% active; AID 2711, 2010; further: nearly all actives have a fitted effect of over 45% in size
RECQ1 inh-2 – Confirmation qHTS Assay for Inhibitors of RecQ-Like Dna Helicase 1 (RECQ1) - Round 2 Cherry Picks; AID 504841, 2011; recombinant RECQ1 DNA unwinding, red fluorescence; shares compounds with RECQ1 inh-1; Potency, µM (series often up to 119 µM), inactives show top-dose activity, negative = inhibition, hits mostly inhibitors; 1,100 tested, 15% active; further: nearly all actives have a fitted effect of over 50% in size
* = called active by the depositor; i = inactive; ? = inconclusive; . = not tested or not shown; ! = not active in a repeat; [ ] = another dose, or the depositor's remark. The call rests on the fitted dose curve; in most records, active means well fitted curve in the direction sought with a large enough effect; inconclusive means small, poorly fitted or top-dose-only effect, or another doubt; inactive means no such curve, though single readings can be large; an effect the other way counts as inactive or inconclusive. Unless noted, on the % scale 0 is the no-effect control and ±100 the full control effect; potency means the concentration at half of the fitted maximal effect.

SMILES | RECQ1 inh-1 | BLM inh-1 | GCN5L2 inh | TDP1 inh | APE1 inh-1 | RGS4 inhibitor | others
CC(Cl)CCl (stereo unspecified) | 4% | . | . | 6% | -4% | .
CN(C)C1C(=O)C(C(N)=O)=C(O)[C@@]2(O)C(=O)C3=C(O)c4c(O)cccc4[C@](C)(O)C3C(O)C12 (stereo partly specified) | 10µM* | -7% | -29% | . | ? | . | RECQ1 conf=-38%;ADP FP counter=7.1µM*
CCCCn1c(N)c(C(=O)OCC2CCCO2)c2nc3ccccc3nc21 (stereo unspecified) | ? | -5% | ? | 2% | -10% | -36% | RECQ1 inh-2=10%
NCCc1cc(O)c(O)cc1O | 8.9µM* | ? | ? | 0.25µM* | 0.4µM* | ? | APE1 dye cs=?;Endo IV inh=-14%[57.1 µM];APE1 inh-2=?;APE1 FP=28µM*!;RECQ1 conf=126µM*;ADP FP counter=100µM*
CCN(CC)c1ccc(CC2C(=O)N(C)C(=O)N(C)C2=O)cc1 | 32µM* | 2% | 3% | 0% | -4% | ? | RECQ1 inh-2=45µM*
CC1=NCCc2c1[nH]c1cc(O)ccc21 | ? | 40µM*! | ? | 23%[56.1 µM] | ? | -31% | BLM inh-2=-2%
c1ccc(C2N3CCCN23)cc1 (stereo unspecified) | 7.9µM* | -1% | -28% | 2% | 11% | -5% | RECQ1 conf=13%[114 µM];ADP FP counter=-2%[91.9 µM]
[O-][Br+2]([O-])O | 7% | . | . | 13% | -6% | .
Cc1cccc(OCCn2cccc2/C=C2/C(=O)NC(=O)N(Cc3ccco3)C2=O)c1 | 8.9µM* | 25µM* | ? | -10% | 7.9µM* | ? | APE1 dye cs=0%;Endo IV inh=5%;APE1 inh-2=13µM*;APE1 FP=?;RECQ1 conf=?;ADP FP counter=-3%[91.9 µM]
CCCOC(=O)Nc1ccc([As](=O)(O)O)cc1NC(=O)OCCC | 1% | -4% | 3% | . | 3% | -3%
CN1CC[C@]2(C)c3cc(O)ccc3N(C)[C@@H]12 | i | -11%[21.4 µM] | 8%[21.4 µM] | 12%[21 µM] | -1%[21 µM] | .
CC(C)OCCCNC(=O)c1c(N)n(CC2CCCO2)c2nc3ccccc3nc12 (stereo unspecified) | -12% | 5µM* | ? | . | -7% | -28% | BLM inh-2=-11%
CCOC(=O)c1c(NC(=O)c2c(N)n(CCCOC)c3nc4ccccc4nc23)sc2c1CCCC2 | -6% | 4µM* | 0% | 2% | 2% | 1% | BLM inh-2=-11%
COc1ccc(CCN)cc1O | -2% | . | . | 3% | 11% | -2%
N#CC(Cl)(Cl)Cl | 1% | . | . | 13% | 0% | .
NC(N)=NCCC[C@H](N)C(=O)O | -7% | 1% | -3% | -3%[56.1 µM] | -1% | 2%[56.9 µM]
CCC(C)=O | -12% | . | . | 17% | 4% | .
C/C=C1/C[C@@H](C)[C@@](C)(O)C(=O)OCC2=CCN3CC[C@@H](OC1=O)[C@@H]23 | ? | -4% | . | 1% | ? | 0% | RECQ1 inh-2=0%
CC[C@@]1(O)C(=O)OCc2c1cc1n(c2=O)Cc2cc3c(O)cccc3nc2-1 | ? | -17% | ? | ? | ? | . | RECQ1 inh-2=?
O=C1NC(=O)N(CCC2=CCCCC2)C(=O)/C1=C\c1cccs1 | 16% | -15% | -26% | 0% | -6% | ?
Cc1cccn2c(=O)cc(COc3cccc(NC(=O)COc4ccc(F)cc4)c3)nc12 | . | 14µM* | -1% | 0% | . | -17% | BLM inh-2=?
Cc1ccccc1N1C(=O)NC(=O)/C(=C\c2ccc3c(c2)CCCN3Cc2ccccc2)C1=O | 3% | -22% | ? | 0% | -1% | ?
CC(C)(C)C(=O)OC1=CN(Cc2ccccc2)S(=O)(=O)c2ccccc21 | . | -9% | -13% | -9% | . | ?
